Results as given in PubChem BioAssay.
Inconclusive results are not listed. Activity calls are given as the source filed them.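 Rule for the calls, unless noted: active = cell viability at or below a set limit in both duplicate runs, the limit being the all-compound median minus 4 SD (cut at about 23% in these data, passing the limit was not always enough); inconclusive = no clear call, values can overlap the other calls; inactive = the rest.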

Columns and labels:
[1] = reducers of endogenous Her2 protein level, primary screen, SKBR3 breast tumor cells, AlphaScreen, ATP viability (AID 461;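 active = Her2 level under about 52% in both replicate screens, with viability over 70% of control, limit read from the data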;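 for Her2 level: lower value means less Her2 protein in the cells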;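 for viability: percent of carrier control wells set as 100% viability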); details: 18-24 h, measured here: SKBR3 viability, ATP luminescence, at 10 µM
[2] = target: Receptor tyrosine-protein kinase erbB-2 (Homo sapiens) (UniProt P04626); experiment: as above; details: 18-24 h, at 10 µM, stronger effect = lower value
[3] = SK-BR-3 cell growth inhibitors, pilot screen, 24 h, human (AID 572;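 active = viability at or below 10% of carrier control in both of two separate runs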;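 note: compound exposure lasted between 18 and 24 h rather than exactly 24 h; 100% = carrier-treated control wells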); details: SK-BR-3 viability, CellTiter-Glo luminescence, at 10 µM, stronger effect = lower value
[4] = HUVEC growth inhibition – cell-based, human, primary screen (AID 575;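 active = viability at or below 30% in both replicate assays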;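 note: 100% = median of untreated cell wells with 0.1% DMSO on each plate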); details: HUVEC proliferation, CellTiter-Glo luminescence, 72 h; at 10 µM; stronger effect = lower value
[5] = growth inhibitors of H69AR lung tumor, primary screen, human, duplicate replicates (AID 580;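 active = viability at or under a set limit in both replicates, limit being median viability minus 3 SD, cut at about 48% in these data, passing the limit was not always enough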;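 note: 100% = mean luminescence of untreated wells and 0% = no signal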); details: H69AR lung tumor cells viability, ATP luminescence, 72 h; at 10 µM; stronger effect = lower value
[6] = reversal of MRP1-mediated doxorubicin resistance, pilot screen, H69AR cells, doxorubicin co-treatment (AID 601;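 active = viability loss from added drug above about 55%, and viability with drug at most 40%, in both replicates, limit read from the data, passing the limit was not always enough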); details: CellTiter-Glo, 72 h, at 10 µM; for differential viability (reversal): stronger effect = higher value
[7] = 384-well plate pilot, post-Golgi transport modulator project, inhibition of yeast transport mutant growth (AID 636; in the data active = inhibition above about 31%); details: absorbance 615 nm, about 18 h, stronger effect = higher value
[8] = growth suppression of yeast trafficking mutant, preliminary HTS, modulators of trafficking downstream of Golgi apparatus project, 1536-format plate, OD 615 nm (AID 637; in the data active = inhibition above about 30%); details: yeast transport mutant growth, absorbance 615 nm, 18 h; stronger effect = higher value
[9] = OD615 S. cerevisiae growth inhibition, permissive medium, pilot counter-assay, permissive growth control for S. cerevisiae lifespan shortening project (AID 705;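 active = growth inhibition above 25% in both replicates, a cutoff set 3 SD above the mean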); details: OD615, 24 h, at 10 µM, stronger effect = higher value
[10] = Restrictive medium S. cerevisiae growth inhibition, OD615, pilot screen of yeast lifespan reduction project, restrictive growth control (AID 706;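 active = growth inhibition above a set limit, 3 SD over mean compound inhibition, in both replicates, cut at about 43% in these data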;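 note: modified DeaD lifespan yeast strain shifted to restrictive glucose medium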); details: OD615, 48 h, at 10 µM, stronger effect = higher value
[11] = viability gain of MRP-1-high H69AR cells under doxorubicin, pilot screen, MRP-1 activator project, CellTiter-Glo, duplicate (AID 807;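 active = viability increase at or above a cutoff of the median across tested compounds plus 3 SD, cut at about 8.5% in these data, passing the limit was not always enough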;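 note: compound pretreatment 18-22 h then 72 h combined with doxorubicin; 0% = doxorubicin alone and 100% = vehicle without doxorubicin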); details: H69AR viability with doxorubicin, CellTiter-Glo luminescence; at 10 µM; stronger effect = higher value
[12] = growth suppression of beta-catenin knockout HCT116, pilot screen, human colon tumor cells (AID 823); details: CellTiter-Glo, 60 h, at 10 µM, stronger effect = lower value;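 note: 0% = wells killed by 20 µM Hyamine and 100% = untreated DMSO cell wells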
[13] = growth suppression of PTEN-deleted HCT116, pilot screen, cell-based, HCT116 clonal line, CellTiter-Glo (AID 824;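 active = viability at or below 27.92% in each of two runs, the all-compound median minus 4 SD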;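 note: 0% = 20 µM Hyamine control and 100% = vehicle cell control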); details: 60 h, at 10 µM, stronger effect = lower value
[14] = inhibitors of the yeast RAM network, pilot screen, dse1pr::URA3 reporter, 5-FOA selection (AID 869;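 active = inhibition over a set limit, the all-compound mean plus 3 SD, in both replicate runs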;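 note: 0% = DMSO wells with no growth and 100% = 10 µM 1-NA-PP1 with full growth; RAM network block rescues cells from 5-FOA so hits raise OD615 growth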); details: S. cerevisiae dse1pr::URA3 5-FOA growth, OD615, 2 d; at 10 µM; stronger effect = higher value; strain carries analog-sensitive mutant Cbk1 kinase
[15] = RAM signaling pathway blockade in yeast – S. cerevisiae, Pdr1DBD-CYC8 efflux-inhibited sensitized strain, primary screen (AID 1298;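 active = RAM network inhibition above 8.4% in each of two replicates, 3 SD over the compound average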;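 note: 0% = DMSO untreated cells without growth and 100% = 10 µM 1-NA-PP1 full growth; higher means more yeast growth rescued from 5-FOA killing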); details: S. cerevisiae cbk1-as DSE1-URA3 strain, 5-FOA growth OD615, 2 d; at 50 µM; stronger effect = higher value
[16] = H69AR cells + 2 uM doxorubicin, measured here: viability with 2 uM doxorubicin, stronger effect = lower value
[17] = H69AR cells, compound alone cytotoxicity

Sequence of Receptor tyrosine-protein kinase erbB-2 (Homo sapiens) (P04626 whole entry, looked up): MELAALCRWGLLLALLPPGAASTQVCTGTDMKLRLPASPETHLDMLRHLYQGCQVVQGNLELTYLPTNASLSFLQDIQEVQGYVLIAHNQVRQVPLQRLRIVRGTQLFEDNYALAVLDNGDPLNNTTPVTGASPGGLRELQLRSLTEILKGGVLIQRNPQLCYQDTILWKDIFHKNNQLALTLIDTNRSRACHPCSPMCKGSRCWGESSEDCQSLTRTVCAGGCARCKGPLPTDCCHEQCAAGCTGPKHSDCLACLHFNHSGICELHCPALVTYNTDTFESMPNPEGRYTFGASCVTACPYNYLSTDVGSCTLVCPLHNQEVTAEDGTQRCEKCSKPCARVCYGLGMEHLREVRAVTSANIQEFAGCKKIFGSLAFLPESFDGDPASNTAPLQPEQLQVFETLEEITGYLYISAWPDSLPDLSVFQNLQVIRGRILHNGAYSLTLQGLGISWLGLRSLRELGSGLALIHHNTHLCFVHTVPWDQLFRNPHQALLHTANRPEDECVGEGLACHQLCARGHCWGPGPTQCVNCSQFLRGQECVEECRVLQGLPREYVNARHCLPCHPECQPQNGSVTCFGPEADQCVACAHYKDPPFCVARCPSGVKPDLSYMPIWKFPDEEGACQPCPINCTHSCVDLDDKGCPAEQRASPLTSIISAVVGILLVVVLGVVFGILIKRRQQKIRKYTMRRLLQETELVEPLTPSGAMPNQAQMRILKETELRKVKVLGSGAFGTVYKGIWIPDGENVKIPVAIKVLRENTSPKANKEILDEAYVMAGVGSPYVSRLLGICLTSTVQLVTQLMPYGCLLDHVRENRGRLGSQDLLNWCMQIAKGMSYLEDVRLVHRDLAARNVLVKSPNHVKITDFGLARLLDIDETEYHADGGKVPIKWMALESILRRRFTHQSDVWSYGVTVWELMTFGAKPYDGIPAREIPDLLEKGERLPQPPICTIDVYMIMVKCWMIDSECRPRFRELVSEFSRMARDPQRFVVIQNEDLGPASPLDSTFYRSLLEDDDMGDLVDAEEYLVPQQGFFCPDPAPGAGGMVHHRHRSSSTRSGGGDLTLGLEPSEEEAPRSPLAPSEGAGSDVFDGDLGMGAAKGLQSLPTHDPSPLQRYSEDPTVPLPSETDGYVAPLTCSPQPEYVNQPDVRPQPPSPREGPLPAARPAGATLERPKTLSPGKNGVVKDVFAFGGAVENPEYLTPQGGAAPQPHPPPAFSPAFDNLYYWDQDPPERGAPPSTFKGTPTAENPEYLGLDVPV

CC(=O)Nc1ccc(S(=O)(=O)Nc2nc3c(s2)CCCC3)cc1
inactive: Her2 level [2] 103% | viability [3] 106% | viability [4] 106% | viability [5] 99.5% | differential viability (reversal) ([6]; H69AR cells + 2 uM doxorubicin) 11.5% | inhibition [7] -8.93% | inhibition [8] -9.52% | growth inhibition [9] 4.96% | growth inhibition [10] 12.8% | viability increase [11] -1.41% | viability [12] 95.1% | viability [13] 90.7% | inhibition [14] 1.9% | RAM network inhibition [15] 2.5%
99.5%: viability [6, 17]
88%: viability [6, 16]
106%: viability [1]

CCC(=O)c1cc(F)c(N2CCN(C(=O)c3ccco3)CC2)cc1C
87.9%: viability [6, 17]
inactive: Her2 level [2] 90.5% | viability [3] 82% | viability [4] 91.2% | viability [5] 87.9% | differential viability (reversal) ([6]; H69AR cells + 2 uM doxorubicin) -8.33% | inhibition [7] -0.8% | inhibition [8] 2.13% | growth inhibition [9] -10.3% | growth inhibition [10] -0.62% | viability increase [11] -0.95% | viability [12] 97.9% | viability [13] 88.3% | inhibition [14] 1.4% | RAM network inhibition [15] 0.21%
96.3%: viability [6, 16]
82%: viability [1]

CCN(CC)CCN1C(=O)c2oc3ccc(F)cc3c(=O)c2C1c1ccncc1 (stereo not given)
89.5%: viability [1]
inactive: Her2 level [2] 96.5% | viability [3] 89.5% | viability [4] 95.6% | viability [5] 87.5% | differential viability (reversal) ([6]; H69AR cells + 2 uM doxorubicin) 4.02% | inhibition [7] -3.2% | inhibition [8] -8.67% | growth inhibition [9] -0.15% | growth inhibition [10] -0.92% | viability increase [11] 0.69% | viability [12] 96.4% | viability [13] 95.9% | inhibition [14] 0.78% | RAM network inhibition [15] 2.14%
87.5%: viability [6, 17]
83.5%: viability [6, 16]

Cc1cccc(-n2ncc3c(N4CCC5(CC4)OCCO5)ncnc32)c1
53.8%: viability [6, 16]
106%: viability [1]
inactive: Her2 level [2] 92.5% | viability [3] 106% | viability [4] 76% | differential viability (reversal) ([6]; H69AR cells + 2 uM doxorubicin) -11.1% | inhibition [7] -4.4% | inhibition [8] -9.33% | growth inhibition [9] -2.87% | growth inhibition [10] -15.6% | viability increase [11] -7.22% | viability [12] 78% | viability [13] 59.5% | inhibition [14] 1.75% | RAM network inhibition [15] 3.86%
active: viability [5] 42.6%
42.6%: viability [6, 17]

CN(CC(=O)N1CCCCC1)S(=O)(=O)c1cccc2cccnc12
97.5%: viability [6, 17]
inactive: Her2 level [2] 104% | viability [3] 99% | viability [4] 91.5% | viability [5] 97.5% | differential viability (reversal) ([6]; H69AR cells + 2 uM doxorubicin) 1.62% | inhibition [7] -0.4% | inhibition [8] -1.8% | growth inhibition [9] -4.94% | growth inhibition [10] 9.9% | viability increase [11] -2.03% | viability [12] 94.6% | viability [13] 94.7% | inhibition [14] 0.26% | RAM network inhibition [15] 1.14%
95.8%: viability [6, 16]
99%: viability [1]

COc1cccc(-c2nc(CS(=O)(=O)CC(=O)N3CCc4ccccc4C3)c(C)o2)c1
89.1%: viability [6, 17]
93.5%: viability [1]
83.1%: viability [6, 16]
inactive: Her2 level [2] 86.5% | viability [3] 93.5% | viability [4] 93.3% | viability [5] 89.1% | differential viability (reversal) ([6]; H69AR cells + 2 uM doxorubicin) 6% | inhibition [7] -0.67% | inhibition [8] 0.98% | growth inhibition [9] 2.52% | growth inhibition [10] 8.9% | viability increase [11] -2.85% | viability [12] 75.5% | viability [13] 73.7% | inhibition [14] 1.68% | RAM network inhibition [15] 6.29%

COc1cc2c(cc1OC)CN(C(=O)CSc1nc3[nH]ncc3c(=O)n1-c1ccccc1)CC2
80.1%: viability [6, 16]
91.7%: viability [6, 17]
105%: viability [1]
inactive: Her2 level [2] 97% | viability [3] 105% | viability [4] 79.7% | viability [5] 91.7% | differential viability (reversal) ([6]; H69AR cells + 2 uM doxorubicin) 11.6% | inhibition [7] -4.93% | inhibition [8] -2.62% | growth inhibition [9] 0.33% | growth inhibition [10] -24.6% | viability increase [11] -1.5% | viability [12] 101% | viability [13] 90.9% | inhibition [14] 1.19% | RAM network inhibition [15] 2.58%

C(=N\c1c(-c2ccccc2)nc2n1CCS2)/c1ccccc1
100%: viability [6, 17]
89.5%: viability [6, 16]
102%: viability [1]
inactive: Her2 level [2] 104% | viability [3] 102% | viability [4] 85.9% | viability [5] 100% | differential viability (reversal) ([6]; H69AR cells + 2 uM doxorubicin) 10.5% | inhibition [7] -1.69% | inhibition [8] -6% | growth inhibition [9] 1.59% | growth inhibition [10] 40.4% | viability increase [11] -4.2% | viability [12] 84.8% | viability [13] 90.2% | inhibition [14] 0.675% | RAM network inhibition [15] 6.86%

CCCC(=O)Nc1nc2ccc(S(N)(=O)=O)cc2s1
88%: viability [1]
71.4%: viability [6, 16]
inactive: Her2 level [2] 98% | viability [3] 88% | viability [4] 90% | viability [5] 106% | differential viability (reversal) ([6]; H69AR cells + 2 uM doxorubicin) 34.3% | inhibition [7] -3.33% | inhibition [8] 6.33% | growth inhibition [9] -4% | growth inhibition [10] -0.595% | viability increase [11] -1.78% | viability [12] 99.4% | viability [13] 90.5% | inhibition [14] 0.465% | RAM network inhibition [15] -0.2%
106%: viability [6, 17]

CCOC(=O)c1ccc(-n2c(C)nc3c(cnn3-c3ccccc3C)c2=O)cc1
102%: viability [6, 16]
98.1%: viability [6, 17]
inactive: Her2 level [2] 108% | viability [3] 94% | viability [4] 117% | viability [5] 98.1% | differential viability (reversal) ([6]; H69AR cells + 2 uM doxorubicin) -3.79% | inhibition [7] -0.8% | inhibition [8] -3.93% | growth inhibition [9] 2.42% | growth inhibition [10] 2.89% | viability increase [11] -0.28% | viability [12] 94.4% | viability [13] 91% | inhibition [14] 1.17% | RAM network inhibition [15] 2.95%
94%: viability [1]
